# ssDAF12 agonist: activators of S. stercoralis DAF-12 nuclear receptor. HEK293 ssDAF-12/GRIP1 lit1-tk-luc reporter, luminescence; % of 3 µM dafachronic acid response. 1% of 370,000 active. activation, % at 6.8 µM. AID 652126;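 active means activation above the mean over all tested compounds plus 3 SD, cut at about 0.9% in these data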
# DAX1 inh-1: inhibitors of DAX1 repression of SF-1 activated StAR promoter | HEK293T StAR-luciferase reporter, SF-1/DAX-1 repression relief | 1.1% of 370,000 active | inhibition, % at 6.8 µM;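 active means inhibition above the mean over all tested compounds plus 3 SD, cut at about 3.6% in these data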;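 further: higher inhibition means more luminescence from relief of DAX-1 repression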
# hcDAF-12 act: H. contortus DAF-12 activation, primary screen | HEK293 hcDAF-12 lit1-tk-luc reporter, luminescence; 0% DMSO, 100% Δ7-dafachronic acid | activation, % at 6.8 µM | 1.4% of 370,000 active;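 active means activation above the mean of all tested compounds plus 3 SD, cut at about 5.5% in these data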
# hgDAF-12 ag: hgDAF-12 agonism, primary luciferase screen; HEK293 GAL4-hgDAF12 UAS-luciferase reporter, agonist luminescence; normalized to butyrate control; activation, % at 6.8 µM; 1.8% of 370,000 active; AID 687014;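 active means activation above a cutoff set at the mean of all screened compounds plus 3 SD, cut at about 10% in these data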
# DAX1 inh-2: NR0B1 (DAX1) inhibition. 0.99% of 340,000 active. inhibition, % at 6.75 µM. HEK293 Gal4-DAX1 luciferase reporter, luminescence. P51843. AID 504766;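 active means inhibition above the mean over all tested compounds plus 3 SD, cut at about 4.2% in these data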;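 further: inhibition shows as a rise in luminescence from relieved DAX1 repression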
# Target sequence (P51843 207-470 limits assumed): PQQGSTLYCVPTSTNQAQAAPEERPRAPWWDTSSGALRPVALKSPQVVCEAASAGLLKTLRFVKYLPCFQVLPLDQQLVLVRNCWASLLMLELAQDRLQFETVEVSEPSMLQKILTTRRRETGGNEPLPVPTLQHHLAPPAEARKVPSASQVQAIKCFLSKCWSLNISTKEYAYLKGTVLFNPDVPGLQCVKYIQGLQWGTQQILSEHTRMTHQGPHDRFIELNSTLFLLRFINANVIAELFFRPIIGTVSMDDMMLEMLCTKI
# Numbers stand for hits; i = inactive; nt = no result shown. Compounds with a hit are over-represented: about 4.1% of the library has one in this group of screens.
SMILES,ssDAF12 agonist,DAX1 inh-1,hcDAF-12 act,hgDAF-12 ag,DAX1 inh-2
COc1ccccc1NC(=S)OCCN1CCCC12CCC(c1ccccc1)CC2 (configuration not stated),i,nt,i,i,nt
O=C(NCCOc1ccccc1)C1CCCCC1,i,4.1,i,i,i
CSc1nnc(N2C(=O)C(O)=C(C(=O)c3ccco3)C2c2ccc(F)cc2)s1 (configuration not stated),i,4.2,i,i,i
Cc1ccc(OCCSc2nc3ncnc(N)c3[nH]2)cc1,i,i,i,i,4.3
Cc1cccc(C)c1-n1nnnc1C1c2ccccc2OCC(=O)N1Cc1ccc(F)cc1 (configuration not stated),i,i,i,i,nt
CC(=O)Nc1ccc(C(=O)/C=C/c2ccco2)cc1,i,i,i,i,i
COCCn1c(SCC(=O)Nc2ccc(F)cc2F)nc2c([nH]c3ccccc32)c1=O,i,i,i,i,i
COC(=O)c1ccc(S(=O)(=O)N2CCC(NC(=O)CCc3ccccc3)CC2)cc1,i,i,i,i,nt
CN(C)/C=N/c1ncn(-c2ncc(C(F)(F)F)cc2Cl)n1,i,i,i,i,4.4
CCCc1cc(=O)oc2c3c(cc(OCC(=O)N4CCC[C@H]4C(=O)O)c12)OC(C)(C)CC3,i,i,i,i,4.5
COC(=O)[C@]12C[C@H](CC(=O)NCc3ccc(C)o3)C(=O)N(Cc3ccco3)C1=C[C@H](COCc1ccccc1)O[C@@H]2C,i,i,i,i,nt
COCCCNC(=O)c1cc2c(-c3ccc(Cl)cc3)nn(C)c2s1,i,i,i,i,i
CC1(c2nnnn2Cc2ccccc2)CSCC(=O)N1Cc1cccs1 (configuration not stated),i,i,i,i,nt
O=C(O)C(=O)Cc1c[nH]c2ccccc12,1.2,i,i,i,i
COc1cc(C2N=C(c3ccccc3)NO2)cc(Br)c1O (configuration not stated),i,i,i,i,i
O=C1C2CCC(C2)C1CN1CCOCC1 (configuration not stated),1.8,i,i,i,i
O=C(NCc1ccco1)/C(=C\C=C\c1ccccc1)NC(=O)c1ccco1,i,i,i,i,7.4
CC(=O)N/N=c1\sc2ccccc2n1C,i,i,i,i,i
Cc1nn2c(-c3ccc(F)cc3)ccnc2c1Br,i,i,i,i,i
CCCC1CCC2(CCCN2CCOC(=O)Nc2ccccc2OC)CC1 (configuration not stated),i,nt,i,i,nt
O=C(c1cc(-c2ccc(Cl)c(Cl)c2)on1)N1CCCCCC1,i,i,i,i,i
Cc1ccc(Cc2c(-c3cccc(Br)c3)nc3ccc(Br)cn23)cc1,i,i,i,i,nt
CCN(CC)C(=O)c1cc2c(=O)n3ccccc3nc2s1,i,i,6.5,i,i
Cc1n[nH]c(C)c1CCC(=O)N/N=C/c1c[nH]c2ccccc12,2.1,i,6.1,i,i
CNC(=O)Nc1ccc(S(N)(=O)=O)cc1,i,i,i,i,i
SMILES,ssDAF12 agonist,DAX1 inh-1,hcDAF-12 act,hgDAF-12 ag,DAX1 inh-2
CCCc1ccc(S(=O)(=O)N2CCN(C(=O)CN3C(=O)NC(C)(C4CC4)C3=O)CC2)cc1 (configuration not stated),i,i,i,i,4.3
O=C(NC(C(=O)N1CCCC1C(=O)NC1CCCC1)c1ccccc1)c1cccs1 (configuration not stated),i,i,i,i,nt
CCN1CCCCC(NC(=O)Cc2ccccc2)C1=O (configuration not stated),i,i,i,i,nt
Cc1ccn2cc(-c3cccc(S(=O)(=O)N4CCCC4)c3)nc2c1,i,i,i,i,i
Cc1nc(Nc2ccc3c(c2)OCO3)c2oc3ccccc3c2n1,i,i,i,i,i
c1ccc(-n2cnnc2SCc2nc3ccccc3s2)cc1,1.0,i,i,i,i
Nc1[nH]c(N=NC(=O)c2ccccc2O)c2ccccc12,i,i,i,12,i
CCOc1ccc(-n2c(SCC(=O)c3ccc4ccccc4c3)nnc2-c2ccc(OC)cc2)cc1,i,i,i,i,nt
O=C(O)CCc1ccc(S(=O)(=O)Nc2ccccc2C(=O)NCCc2ccccc2)cc1,1.0,i,i,i,i
C/C(=N\NC(=O)c1ccco1)c1ccc(-c2ccccc2)cc1,i,i,i,13,i
N/C(=N\OC(=O)C1CCCCC1)c1ccccn1,i,i,i,12,i
O=C(/C=C/c1ccco1)Nc1nnc(-c2ccco2)s1,i,i,i,i,i
Clc1ccc(Nc2nc3cccnc3s2)cc1,i,i,i,11.1,i
CCCC1CCC2(CCCN2CCOC(=O)Nc2cccc(Cl)c2)CC1 (configuration not stated),i,nt,i,i,nt
CC(NC(=O)NC12CC3CC(CC(C3)C1)C2)C1CCCO1 (configuration not stated),i,i,i,i,7.2
C#CCOCCOCCOCCNc1nc(N2CCN(C(=O)[C@H](CCCCN)n3cc(CN)nn3)CC2)nc(N2CCN(C(=O)[C@H](CCCCN)n3cc([C@@H](N)CC(N)=O)nn3)CC2)n1,i,i,i,i,i
N/C(=N\O)c1ccc(Oc2ccccc2Cl)c([N+](=O)[O-])c1,i,i,i,i,5.4
CNCC(O)Cn1c2c(c3ccccc31)CCCC2 (configuration not stated),6.8,i,i,i,i
COCCN1Cc2cc(C(=O)OC)c3c(c2C1=O)c1cc(F)ccc1n3S(=O)(=O)c1ccc(C)cc1,i,i,i,i,nt
CN1C(=O)c2cc(NC(=O)Nc3ccccc3)ccc2OC[C@H]2O[C@@H](CC(=O)NC3Cc4ccccc4C3)CC[C@@H]21,i,i,i,i,nt
CC(C)(O)C#Cc1ccc(C(=O)NC2CCCCC2)s1,i,i,i,11,i
Cc1ccccc1NC(=O)CN1C(=O)CCSc2ccccc21,i,i,i,i,nt
CCOC(=O)[C@]12CCCC=C1N(CCCOC)C(=O)[C@@H]2CC(=O)NCCCCc1ccccc1,i,i,i,i,nt
O=C(COc1ccc(Cc2ccccc2)cc1)c1ccc(F)cc1,i,i,i,i,i
CCOc1cc(S(=O)(=O)NCC2OCCc3ccccc32)c(OCC)cc1-n1cnnn1 (configuration not stated),i,i,i,i,4.6
Cc1ccc(CNC(=O)c2cc3c(-c4ccc(Cl)cc4)nn(C)c3s2)o1,1.6,i,i,i,i
Nn1c(SCc2c(F)cccc2F)nnc1-c1ccccn1,i,i,i,i,24
O=C(NC(Cc1c[nH]c2ccccc12)C(=O)O)c1cccc(S(=O)(=O)N2CCCCC2)c1 (configuration not stated),i,i,5.7,i,i
CCOC(=O)[C@@]12CN(C(=O)OC(C)(C)C)CC=C1N(Cc1ccc(OC)cc1)C(=O)[C@H]2CC(=O)N1CCCCC1,i,i,i,i,nt
O=C(O)C(O)Cc1c[nH]c2ccccc12 (configuration not stated),i,i,i,i,4.7
